# Experimental data published in PubChem BioAssay (NCI).
# Compounds without any hit were thinned out: in the full panel of roughly 79,000, 15% have a hit. Unmarked numbers belong to inactive results. Activity calls are given as the source filed them. No stated cut-off is given here; in the data, active means growth inhibition above about 70%; inactive means the rest.
# Legend:
# [1] = NCI Yeast Anticancer Drug Screen. Data for the rad52 strain (AID 147);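 further: 0% = growth of vehicle-treated control cultures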; details: S. cerevisiae rad52 mutant growth inhibition, hits give high values
# Procedure, shortened: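 Compounds are applied to a genetically defined yeast strain lacking normal DNA damage repair, and inhibition of growth is expressed relative to cultures given vehicle only.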
# [2] = NCI Yeast Anticancer Drug Screen. Data for the wt1 strain (AID 149);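 further: 0% = growth of vehicle-treated wt1 cultures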; details: S. cerevisiae wt1 strain (SPY 50644) growth inhibition, hits give high values
# Procedure, shortened: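 Growth inhibition read against vehicle controls after compound exposure of the wt1 yeast strain.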
# [3] = NCI Yeast Anticancer Drug Screen. Data for the rad50EPP+ strain (AID 151);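 further: 0% = growth of vehicle-treated control cultures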; details: S. cerevisiae rad50 mutant strain, hits give high values
# Procedure, shortened: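 Compounds were applied to the rad50EPP+ yeast strain, which bears a defined DNA repair alteration, and growth inhibition was determined relative to vehicle-treated cultures.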
# [4] = NCI Yeast Anticancer Drug Screen. Data for the rad50 strain (AID 155);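 further: 0% = growth of vehicle-only cultures of the same strain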; details: S. cerevisiae rad50 strain growth inhibition, hits give high values
# Procedure, shortened: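 Readout: growth inhibition relative to vehicle-treated cultures. Compound exposure was carried out in a genetically defined yeast strain deficient in DNA damage repair.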
# [5] = NCI Yeast Anticancer Drug Screen. Data for the mec2-1 strain (AID 157); details: S. cerevisiae mec2-1 strain, hits give high values
# Procedure, shortened: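 Strain: mec2-1 (DNA repair/cell cycle alteration). Compound exposure, then growth measured; inhibition expressed relative to vehicle.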
# [6] = NCI Yeast Anticancer Drug Screen. Data for the rad14 strain (AID 159);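 further: 0% = growth of vehicle-treated control cultures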; details: S. cerevisiae rad14 strain growth inhibition, hits give high values
# Procedure, shortened: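 Growth inhibition vs vehicle controls; genetically altered yeast strain (DNA damage repair defect) treated with test compounds.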
# [7] = NCI Yeast Anticancer Drug Screen. Data for the sgs1 mgt1 strain (AID 161);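 further: 0% = growth of cultures given vehicle only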; details: S. cerevisiae sgs1 mgt1 strain, hits give high values
# Procedure, shortened: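 Genetically altered yeast, compound exposure, growth inhibition relative to vehicle.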
# [8] = NCI Yeast Anticancer Drug Screen. Data for the CLN2oe strain (AID 163);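 further: 0% = growth of vehicle-only control cultures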; details: S. cerevisiae CLN2oe strain, hits give high values
# Procedure, shortened: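 Growth of a genetically modified yeast strain is measured after compound exposure and compared with cultures given vehicle alone.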
# [9] = NCI Yeast Anticancer Drug Screen. Data for the cln2 rad14 strain (AID 165);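 further: 0% = growth equal to vehicle treated cultures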; details: S. cerevisiae cln2 rad14 strain, hits give high values
# Procedure, shortened: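 Compounds are applied to the cln2 rad14 yeast strain, and growth is then compared with that of vehicle-treated cultures to give inhibition.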
# [10] = NCI Yeast Anticancer Drug Screen. Data for the bub3 strain (AID 167); details: S. cerevisiae bub3 mutant strain, hits give high values
# Procedure, shortened: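 Readout: yeast growth inhibition, expressed relative to vehicle-only wells. The test organism is a mutant strain from a panel with lesions in DNA repair or checkpoint genes.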
# [11] = NCI Yeast Anticancer Drug Screen. Data for the wt2 strain (AID 169);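 further: 0% = growth of vehicle-treated yeast cultures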; details: S. cerevisiae wt2 strain growth inhibition, hits give high values
# Procedure, shortened: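 This strain belongs to a panel of yeast strains with defined genetic alterations in DNA damage repair or cell cycle control. Compounds are applied, and growth inhibition is measured against vehicle-treated cultures.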
# [12] = NCI Yeast Anticancer Drug Screen. Data for the mlh1 strain (AID 171);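 further: 0% = growth of vehicle-treated control cultures of the same strain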; details: S. cerevisiae mlh1 strain growth inhibition, hits give high values
# Procedure, shortened: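 Growth of the mutant yeast strain after compound exposure, expressed as inhibition relative to vehicle-only controls.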
# [13] = NCI Yeast Anticancer Drug Screen. Data for the sgs1 strain (AID 173);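 further: 0% = growth of vehicle-only control cultures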; details: S. cerevisiae sgs1 mutant, hits give high values
# Procedure, shortened: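 Growth of a yeast strain bearing a defined genetic alteration is measured after compound treatment. Inhibition is expressed relative to vehicle-only controls.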
# [14] = NCI Yeast Anticancer Drug Screen. Data for the mlh1 rad18 strain (AID 175); details: S. cerevisiae mlh1 rad18 strain growth inhibition, hits give high values
# Procedure, shortened: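 Read-out is yeast growth inhibition, calculated against vehicle-only controls. The compound was applied to a strain engineered with DNA damage repair alterations.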
# [15] = NCI Yeast Anticancer Drug Screen. Data for the rad18 strain (AID 177); details: S. cerevisiae rad18 mutant growth inhibition, hits give high values
# Procedure, shortened: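 Growth of the mutant yeast strain after compound exposure, normalised to vehicle-only cultures.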
# [16] = at 5.0 µM (retest, dose inferred, filed as 0.5)
# [17] = at 50.0 µM (retest, dose inferred, filed as 5.0)
smiles,measurement,setting,value
O=c1ccc(N=Nc2ccccc2)ccc1O,growth inhibition,[1]; at 1.2 µM,0%
same,growth inhibition,[1]; at 3.7 µM,42%
same,growth inhibition,[1]; at 11.0 µM,95% (active)
same,growth inhibition,[1]; at 33.0 µM,99% (active)
same,growth inhibition,[1]; at 100.0 µM,98% (active)
same,growth inhibition,[2]; at 1.2 µM,16%
same,growth inhibition,[2]; at 3.7 µM,56%
same,growth inhibition,[2]; at 11.0 µM,97% (active)
same,growth inhibition,[2]; at 33.0 µM,99% (active)
same,growth inhibition,[2]; at 100.0 µM,97% (active)
same,growth inhibition,[3]; at 1.2 µM,-8%
same,growth inhibition,[3]; at 3.7 µM,11%
same,growth inhibition,[3]; at 11.0 µM,88% (active)
same,growth inhibition,[3]; at 33.0 µM,98% (active)
same,growth inhibition,[3]; at 100.0 µM,97% (active)
same,growth inhibition,[4]; at 1.2 µM,18%
same,growth inhibition,[4]; at 3.7 µM,87% (active)
same,growth inhibition,[4]; [16],34%
same,growth inhibition,[4]; at 11.0 µM,97% (active)
same,growth inhibition,[4]; at 33.0 µM,99% (active)
same,growth inhibition,[4]; [17],99% (active)
same,growth inhibition,[4]; at 50.0 µM,98.7% (active)
same,growth inhibition,[4]; at 100.0 µM,98% (active)
same,growth inhibition,[5]; at 1.2 µM,-1%
same,growth inhibition,[5]; at 3.7 µM,37%
same,growth inhibition,[5]; [16],28%
same,growth inhibition,[5]; at 11.0 µM,93% (active)
same,growth inhibition,[5]; at 33.0 µM,99% (active)
same,growth inhibition,[5]; [17],99% (active)
same,growth inhibition,[5]; at 50.0 µM,98.7% (active)
same,growth inhibition,[5]; at 100.0 µM,98% (active)
same,growth inhibition,[6]; at 1.2 µM,1%
same,growth inhibition,[6]; at 3.7 µM,91% (active)
same,growth inhibition,[6]; at 11.0 µM,98% (active)
same,growth inhibition,[6]; at 33.0 µM,99% (active)
same,growth inhibition,[6]; at 100.0 µM,99% (active)
same,growth inhibition,[7]; [16],44%
same,growth inhibition,[7]; [17],99% (active)
same,growth inhibition,[7]; at 50.0 µM,98.7% (active)
same,growth inhibition,[8]; at 1.2 µM,-6%
same,growth inhibition,[8]; at 3.7 µM,33%
same,growth inhibition,[8]; at 11.0 µM,93% (active)
same,growth inhibition,[8]; at 33.0 µM,98% (active)
same,growth inhibition,[8]; at 100.0 µM,97% (active)
same,growth inhibition,[9]; [16],-3%
same,growth inhibition,[9]; [17],98% (active)
same,growth inhibition,[9]; at 50.0 µM,98.1% (active)
same,growth inhibition,[10]; at 1.2 µM,10%
same,growth inhibition,[10]; at 3.7 µM,77% (active)
same,growth inhibition,[10]; [16],22%
same,growth inhibition,[10]; at 11.0 µM,97% (active)
same,growth inhibition,[10]; at 33.0 µM,99% (active)
same,growth inhibition,[10]; [17],99% (active)
same,growth inhibition,[10]; at 50.0 µM,97.8% (active)
same,growth inhibition,[10]; at 100.0 µM,99% (active)
same,growth inhibition,[11]; at 1.2 µM,31%
same,growth inhibition,[11]; at 3.7 µM,87% (active)
same,growth inhibition,[11]; at 11.0 µM,99% (active)
same,growth inhibition,[11]; at 33.0 µM,99% (active)
same,growth inhibition,[11]; at 100.0 µM,98% (active)
same,growth inhibition,[12]; at 1.2 µM,10%
same,growth inhibition,[12]; at 3.7 µM,90% (active)
same,growth inhibition,[12]; at 11.0 µM,98% (active)
same,growth inhibition,[12]; at 33.0 µM,99% (active)
same,growth inhibition,[12]; at 100.0 µM,99% (active)
same,growth inhibition,[13]; at 1.2 µM,4%
same,growth inhibition,[13]; at 3.7 µM,62%
same,growth inhibition,[13]; at 11.0 µM,97% (active)
same,growth inhibition,[13]; at 33.0 µM,99% (active)
same,growth inhibition,[13]; at 100.0 µM,98% (active)
same,growth inhibition,[14]; [16],59%
same,growth inhibition,[14]; [17],99% (active)
same,growth inhibition,[14]; at 50.0 µM,98.8% (active)
same,growth inhibition,[15]; at 1.2 µM,9%
same,growth inhibition,[15]; at 3.7 µM,64%
same,growth inhibition,[15]; at 11.0 µM,97% (active)
same,growth inhibition,[15]; at 33.0 µM,99% (active)
same,growth inhibition,[15]; at 100.0 µM,98% (active)
COc1ccc(SCc2cc(OC)ccc2OC)cc1,growth inhibition,[1]; at 1.2 µM,0%
same,growth inhibition,[1]; at 3.7 µM,2%
same,growth inhibition,[1]; at 11.0 µM,4%
same,growth inhibition,[1]; at 33.0 µM,3%
same,growth inhibition,[1]; at 100.0 µM,3%
same,growth inhibition,[2]; at 1.2 µM,-4%
same,growth inhibition,[2]; at 3.7 µM,-4%
same,growth inhibition,[2]; at 11.0 µM,-5%
same,growth inhibition,[2]; at 33.0 µM,-6%
same,growth inhibition,[2]; at 100.0 µM,-1%
same,growth inhibition,[3]; at 1.2 µM,15%
same,growth inhibition,[3]; at 3.7 µM,18%
same,growth inhibition,[3]; at 11.0 µM,27%
same,growth inhibition,[3]; at 33.0 µM,30%
same,growth inhibition,[3]; at 100.0 µM,18%
same,growth inhibition,[4]; at 1.2 µM,0%
same,growth inhibition,[4]; at 3.7 µM,1%
same,growth inhibition,[4]; [16],-8%
same,growth inhibition,[4]; at 11.0 µM,2%
same,growth inhibition,[4]; at 33.0 µM,2%
same,growth inhibition,[4]; [17],66%
same,growth inhibition,[4]; at 50.0 µM,60.5%
same,growth inhibition,[4]; at 100.0 µM,3%
same,growth inhibition,[5]; at 1.2 µM,-1%
same,growth inhibition,[5]; at 3.7 µM,-7%
same,growth inhibition,[5]; [16],-26%
same,growth inhibition,[5]; at 11.0 µM,-6%
same,growth inhibition,[5]; at 33.0 µM,-9%
same,growth inhibition,[5]; [17],14%
same,growth inhibition,[5]; at 50.0 µM,13.9%
same,growth inhibition,[5]; at 100.0 µM,-3%
same,growth inhibition,[6]; at 1.2 µM,0%
same,growth inhibition,[6]; at 3.7 µM,-2%
same,growth inhibition,[6]; at 11.0 µM,-3%
same,growth inhibition,[6]; at 33.0 µM,0%
same,growth inhibition,[6]; at 100.0 µM,2%
same,growth inhibition,[7]; [16],-27%
same,growth inhibition,[7]; [17],37%
same,growth inhibition,[7]; at 50.0 µM,67%
same,growth inhibition,[8]; at 1.2 µM,-4%
same,growth inhibition,[8]; at 3.7 µM,-9%
same,growth inhibition,[8]; at 11.0 µM,-6%
same,growth inhibition,[8]; at 33.0 µM,-8%
same,growth inhibition,[8]; at 100.0 µM,-2%
same,growth inhibition,[9]; [16],-25%
same,growth inhibition,[9]; [17],58%
same,growth inhibition,[9]; at 50.0 µM,20.1%
same,growth inhibition,[10]; at 1.2 µM,3%
same,growth inhibition,[10]; at 3.7 µM,13%
same,growth inhibition,[10]; [16],-17%
same,growth inhibition,[10]; at 11.0 µM,24%
same,growth inhibition,[10]; at 33.0 µM,21%
same,growth inhibition,[10]; [17],73% (active)
same,growth inhibition,[10]; at 50.0 µM,61.3%
same,growth inhibition,[10]; at 100.0 µM,14%
same,growth inhibition,[11]; at 1.2 µM,-2%
same,growth inhibition,[11]; at 3.7 µM,0%
same,growth inhibition,[11]; at 11.0 µM,-2%
same,growth inhibition,[11]; at 33.0 µM,0%
same,growth inhibition,[11]; at 100.0 µM,1%
same,growth inhibition,[12]; at 1.2 µM,-2%
same,growth inhibition,[12]; at 3.7 µM,-4%
same,growth inhibition,[12]; at 11.0 µM,0%
same,growth inhibition,[12]; at 33.0 µM,-4%
same,growth inhibition,[12]; at 100.0 µM,0%
same,growth inhibition,[13]; at 1.2 µM,-2%
same,growth inhibition,[13]; at 3.7 µM,-4%
same,growth inhibition,[13]; at 11.0 µM,-2%
same,growth inhibition,[13]; at 33.0 µM,-2%
same,growth inhibition,[13]; at 100.0 µM,0%
same,growth inhibition,[14]; [16],-16%
same,growth inhibition,[14]; [17],67%
same,growth inhibition,[14]; at 50.0 µM,21.3%
same,growth inhibition,[15]; at 1.2 µM,-5%
same,growth inhibition,[15]; at 3.7 µM,-5%
same,growth inhibition,[15]; at 11.0 µM,-3%
same,growth inhibition,[15]; at 33.0 µM,-16%
same,growth inhibition,[15]; at 100.0 µM,-1%
